Data taken from the supplement of paper PMC13380429.

System: Vero E6 infected with SARS-CoV-2
Test: inhibition of SARS-CoV-2 cytopathic effect; higher = more antiviral protection, active = above 15
Conditions: 48 h

Measured: inhibition of SARS-CoV-2 cytopathic effect

O=C1Nc2ccccc2C2(CCN(CCc3ccc(C(F)(F)F)cc3)CC2)O1
inactive: 1 nM -1.89% | 8.33 nM -4.51% | 100 nM -1.41% | 833.33 nM -2.49% | 10000 nM -3.73%

COc1ccc(CCN(C)CCCN2CCc3cc(OC)c(OC)cc3CC2=O)cc1OC [zatebradine]
inactive: 1 nM 0.14% | 8.33 nM 1.94% | 100 nM 1.29% | 833.33 nM 0.25% | 10000 nM -2.07%

O=C(NCC(=O)N1CC[C@H](N[C@H]2CC[C@@](O)(c3ccc(-c4ncccn4)cn3)CC2)C1)c1cccc(C(F)(F)F)c1
inactive: 1 nM -4.52% | 8.33 nM -2.69% | 100 nM 1.06% | 833.33 nM -0.75% | 10000 nM -0.61%

Cc1c(Cl)cccc1S(=O)(=O)Nc1nc(CC(=O)N2CCN(C)CC2)cs1
inactive: 1 nM 1.65% | 8.33 nM 0.23% | 100 nM -1.13% | 833.33 nM 3.23% | 10000 nM 2.25%

O=C1C[C@@]2(C(=O)N1)C(=O)N(Cc1ccc(Br)cc1F)C(=O)c1cccn12 [ranirestat]
inactive: 1 nM 0.68% | 8.33 nM 1.21% | 100 nM 2.23% | 833.33 nM 3.78% | 10000 nM 1.01%

NC(=O)CN1CC[C@@H](NC(=O)[C@@H]2CCCN2)C1=O
inactive: 1 nM 1.05% | 8.33 nM -1.41% | 100 nM 0.01% | 833.33 nM 0.9% | 10000 nM 0.65%

CC(=O)Nc1ccc(C(=O)O)cc1 [acedoben]
inactive: 1 nM -1.13% | 8.33 nM 3.16% | 100 nM 1.58% | 833.33 nM 0.73% | 10000 nM 3.31%
